# According to PubChem BioAssay:
# Calls of active or inactive are those of the source.
# Assays:
# [1] = biological target: Albumin (Bos taurus) (UniProt P02769); experiment: compounds binding labelled BSA control protein – biochemical, small-molecule microarray, Alexa647 label, 635/667 nm fluorescence, artefact control for SMM control protein annotation, profiling panel (AID 1118); settings: BSA-A647 binding, fluorescence 635 nm, higher = more signal;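 also: score merges 667 nm emission intensity and signal-to-noise per printed compound spot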
# Albumin (Bos taurus), sequence (P02769 whole entry, looked up): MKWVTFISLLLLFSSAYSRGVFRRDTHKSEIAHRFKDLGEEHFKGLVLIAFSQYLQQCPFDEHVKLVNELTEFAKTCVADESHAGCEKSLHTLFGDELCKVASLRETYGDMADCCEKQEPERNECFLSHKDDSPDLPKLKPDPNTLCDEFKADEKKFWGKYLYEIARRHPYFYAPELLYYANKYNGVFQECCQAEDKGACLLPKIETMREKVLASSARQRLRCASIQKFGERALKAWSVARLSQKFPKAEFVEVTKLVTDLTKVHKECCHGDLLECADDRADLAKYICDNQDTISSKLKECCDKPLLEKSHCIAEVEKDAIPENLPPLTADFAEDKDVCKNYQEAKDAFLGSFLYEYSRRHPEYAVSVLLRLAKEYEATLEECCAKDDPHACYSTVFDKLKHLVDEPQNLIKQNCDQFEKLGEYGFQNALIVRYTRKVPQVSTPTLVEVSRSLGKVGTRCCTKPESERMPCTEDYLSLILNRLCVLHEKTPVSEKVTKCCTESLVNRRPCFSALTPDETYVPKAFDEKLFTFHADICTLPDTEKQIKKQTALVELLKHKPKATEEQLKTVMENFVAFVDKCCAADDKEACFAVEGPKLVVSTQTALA
# [2] = probe aXIP binding to arrayed compounds – biochemical, NeuroSMM set, 635/667 nm fluorescence, primary screen (AID 1119); settings: small-molecule microarray, higher = more signal, called active from +8 up or from −8 down;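 also: probe is the protein aXip251-270 applied at 1 µg/mL to compound-printed slides; binding of probe to printed compounds measured as 667 nm fluorescence plus signal to noise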
# [3] = probe aNOTCH3 binding on compound microarray – biochemical, small-molecule microarray, 635/667 nm fluorescence, primary screen (AID 1120); settings: higher = more signal;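 also: probe is a biotin-tagged antibody raised against NOTCH3 rather than NOTCH3 protein; score merges spot fluorescence near 667 nm with spot signal to noise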
# [4] = probe aNOTCH2 binding on compound microarray – biochemical, small-molecule microarray, 635/667 nm fluorescence, primary screen (AID 1121); settings: higher = more signal;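 also: score merges feature fluorescence read at 667 nm with its signal to noise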
# [5] = biological target: Carbonic anhydrase 2 (Homo sapiens) (UniProt P00918); experiment: compounds binding carbonic anhydrase 2 – biochemical, small-molecule microarray, Alexa647-labelled CAII, profiling panel (AID 1122); settings: CAII-A647 binding fluorescence, higher = more signal
# [6] = COS7 lysate on small-molecule microarray, probe aHis, 635 nm (AID 1123); settings: COS7 cell lysate, fluorescence, higher = more signal;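 also: z-score combines 667nm fluorescence intensity with signal-to-noise per printed compound spot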
# [7] = probe aLAP1 signal on lysate-treated microarray – cell lysate, small-molecule microarray, COS7 lysate, primary screen (AID 1124); settings: probe aLAP1, fluorescence, higher = more signal;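 also: lysate comes from COS7 cells expressing LAP1 and is applied at 0.3 µg/mL; score merges spot fluorescence near 667 nm with signal-to-noise over triplicate slides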
# [8] = tested on: Sam68 (KHDRBS1); experiment: compounds binding KHDRBS1 protein – biochemical, small-molecule microarray, 635 nm fluorescence, primary screen (AID 1125); settings: higher = more signal;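 also: score merges 667 nm channel intensity with signal to noise over triplicate slides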
# [9] = tested on: Chordin-like protein 2 (CHRDL2); experiment: compounds binding chordin-like 2 – biochemical, small-molecule microarray, 635 nm fluorescence, primary screen (AID 1126); settings: fluorescence 635 nm, higher = more signal;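 also: printed compound slides probed with Chrdl2 protein at 4 µg/mL for 1 h at 4 C; score merges 667 nm emission intensity with signal to noise over three replicate slides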
# [10] = biological target: Concanavalin-A (Canavalia ensiformis) (UniProt P02866); experiment: compounds binding concanavalin A lectin – biochemical, small-molecule microarray, Alexa647 label, 635 nm, artefact control for SMM control protein annotation, primary screen (AID 1127); settings: ConA-A647 binding fluorescence, higher = more signal;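 also: z combines 667 nm emission intensity with signal-to-noise across three replicate slides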
# Concanavalin-A (Canavalia ensiformis), sequence (P02866 whole entry, looked up): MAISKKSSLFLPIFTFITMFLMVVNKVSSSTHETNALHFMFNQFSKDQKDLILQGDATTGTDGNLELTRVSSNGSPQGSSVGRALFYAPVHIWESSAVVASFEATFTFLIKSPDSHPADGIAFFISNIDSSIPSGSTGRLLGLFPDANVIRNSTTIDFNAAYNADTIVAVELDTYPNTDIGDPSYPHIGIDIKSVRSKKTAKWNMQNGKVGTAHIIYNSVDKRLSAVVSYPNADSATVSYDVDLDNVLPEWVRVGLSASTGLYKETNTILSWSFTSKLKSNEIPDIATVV
# [11] = compounds binding Alexa647 anti-His antibody – biochemical, small-molecule microarray, 635 nm fluorescence, artefact control for SMM control protein annotation, primary screen (AID 1128); settings: higher = more signal;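 also: score merges feature fluorescence with signal-to-noise for each printed compound spot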
# [12] = tested on: Human papillomavirus type 1a E7 protein (residues 1-88); experiment: HPV1a E7 small-molecule binders, primary screen, biochemical, small-molecule microarray, residues 1-88, 635 nm (AID 1129); settings: small-molecule microarray binding, fluorescence 635 nm; higher = more signal
# [13] = biological target: Focal adhesion kinase 1 (Homo sapiens) (UniProt Q05397); experiment: PTK2 protein binding on printed compound slides – biochemical, small-molecule microarray, 635/667 nm fluorescence, BSA, DTT, primary screen (AID 1130); settings: 635 nm fluorescence, higher = more signal;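 also: composite of spot emission at 667 nm and signal to noise over triplicate slides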
# Focal adhesion kinase 1 (Homo sapiens), sequence (Q05397 whole entry, looked up): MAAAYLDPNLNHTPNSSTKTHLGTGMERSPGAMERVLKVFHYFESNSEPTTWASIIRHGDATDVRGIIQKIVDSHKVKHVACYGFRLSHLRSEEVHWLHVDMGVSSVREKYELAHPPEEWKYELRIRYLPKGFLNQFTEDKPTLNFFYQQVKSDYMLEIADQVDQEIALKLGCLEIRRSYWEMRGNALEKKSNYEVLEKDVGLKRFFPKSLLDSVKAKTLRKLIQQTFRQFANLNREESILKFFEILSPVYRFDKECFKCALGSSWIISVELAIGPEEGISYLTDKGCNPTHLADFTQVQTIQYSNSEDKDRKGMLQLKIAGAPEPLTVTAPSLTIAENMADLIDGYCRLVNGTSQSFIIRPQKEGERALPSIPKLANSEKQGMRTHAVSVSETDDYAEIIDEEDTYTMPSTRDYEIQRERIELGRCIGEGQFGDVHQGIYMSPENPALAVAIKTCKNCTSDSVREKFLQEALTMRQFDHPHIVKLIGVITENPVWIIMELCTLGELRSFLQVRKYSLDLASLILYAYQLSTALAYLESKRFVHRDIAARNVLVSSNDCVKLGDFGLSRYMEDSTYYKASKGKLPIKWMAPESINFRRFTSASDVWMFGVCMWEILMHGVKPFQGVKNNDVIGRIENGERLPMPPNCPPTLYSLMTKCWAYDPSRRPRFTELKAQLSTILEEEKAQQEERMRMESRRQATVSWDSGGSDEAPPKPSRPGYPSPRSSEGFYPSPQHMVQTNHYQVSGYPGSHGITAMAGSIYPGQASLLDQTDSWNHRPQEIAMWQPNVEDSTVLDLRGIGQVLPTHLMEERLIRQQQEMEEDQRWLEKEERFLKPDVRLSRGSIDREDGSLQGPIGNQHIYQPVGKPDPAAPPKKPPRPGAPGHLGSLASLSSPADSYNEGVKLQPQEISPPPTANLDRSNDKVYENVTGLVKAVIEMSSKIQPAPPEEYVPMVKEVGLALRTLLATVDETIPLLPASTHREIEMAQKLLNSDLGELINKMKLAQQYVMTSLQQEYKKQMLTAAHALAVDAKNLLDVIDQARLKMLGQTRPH
# [14] = tested on: Fibrinogen (Alexa647-labelled); experiment: Alexa647-fibrinogen binding to printed small molecules – biochemical, small-molecule microarray, 635/667 nm fluorescence, artefact control for SMM control-protein annotation, profiling panel (AID 1131); settings: fibrinogen-A647 binding fluorescence, higher = more signal;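 also: z-score merges 667 nm fluorescence with per-spot signal-to-noise over triplicate slides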
# [15] = biological target: Follistatin (Homo sapiens) (UniProt P19883); experiment: FST protein binding to printed compounds – biochemical, small-molecule microarray, 635/667 nm fluorescence, primary screen (AID 1132); settings: 635 nm fluorescence, higher = more signal
# Follistatin (Homo sapiens), sequence (P19883 whole entry, looked up): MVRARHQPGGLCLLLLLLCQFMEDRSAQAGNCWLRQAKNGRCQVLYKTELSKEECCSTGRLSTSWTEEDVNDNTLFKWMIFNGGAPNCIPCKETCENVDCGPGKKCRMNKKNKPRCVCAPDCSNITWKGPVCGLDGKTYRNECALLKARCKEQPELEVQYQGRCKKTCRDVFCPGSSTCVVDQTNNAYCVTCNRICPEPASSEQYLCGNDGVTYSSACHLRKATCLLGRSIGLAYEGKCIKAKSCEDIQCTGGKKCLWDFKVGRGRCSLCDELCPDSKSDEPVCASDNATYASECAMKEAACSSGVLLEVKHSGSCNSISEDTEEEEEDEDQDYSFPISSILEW
# [16] = biological target: Fibroblast growth factor 2 (Homo sapiens) (UniProt P09038); experiment: basic fibroblast growth factor binding to printed compounds – biochemical, small-molecule microarray, 635/667 nm fluorescence, primary screen (AID 1133); settings: FGF2, fluorescence 635/667, higher = more signal
# Fibroblast growth factor 2 (Homo sapiens), sequence (P09038 whole entry, looked up): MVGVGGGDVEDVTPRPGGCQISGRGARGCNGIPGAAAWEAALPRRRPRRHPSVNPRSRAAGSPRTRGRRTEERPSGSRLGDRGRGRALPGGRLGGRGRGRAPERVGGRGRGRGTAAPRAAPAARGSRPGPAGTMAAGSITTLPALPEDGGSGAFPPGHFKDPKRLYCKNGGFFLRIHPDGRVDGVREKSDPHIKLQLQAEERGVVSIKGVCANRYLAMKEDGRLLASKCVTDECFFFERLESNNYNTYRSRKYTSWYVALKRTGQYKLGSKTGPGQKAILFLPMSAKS
# [17] = JC-1 mitochondrial potential readout, lung cancer cells – cell-based, A549, JC-1 fluorescence, basal, 24 h, 100 nL, profiling panel (AID 1138); settings: higher = more signal;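 also: A549 lung adenocarcinoma cells under basal conditions with no added stimulus; test concentration not given here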
# [18] = tested on: Lefty1; experiment: Lefty1 protein binding to printed compounds – biochemical, small-molecule microarray, 635/667 nm fluorescence, primary screen (AID 1139); settings: fluorescence 635/667, higher = more signal
# [19] = tested on: wheat germ agglutinin (Triticum aestivum), Alexa647-labelled; experiment: Alexa647-WGA lectin binding to printed small molecules – biochemical, small-molecule microarray, 635/667 nm fluorescence, artefact control for SMM control-protein annotation, profiling panel (AID 1140); settings: WGA-A647 binding, 635 nm fluorescence, higher = more signal;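 also: score merges 667 nm feature emission with signal to noise over triplicate slides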
# [20] = biological target: Luciferin 4-monooxygenase (Photinus pyralis) (UniProt P08659); experiment: inhibition of purified Photinus pyralis luciferase – biochemical, luminescence, purified enzyme, 2006 set, primary screen (AID 1141); settings: purified firefly luciferase, SteadyGlo luminescence, 30 min; higher = more signal, called active from +8 up or from −8 down;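 also: cell-free assay with purified firefly luciferase at 100 ng per well in PBS; test concentration not given here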
# Luciferin 4-monooxygenase (Photinus pyralis), sequence (P08659 whole entry, looked up): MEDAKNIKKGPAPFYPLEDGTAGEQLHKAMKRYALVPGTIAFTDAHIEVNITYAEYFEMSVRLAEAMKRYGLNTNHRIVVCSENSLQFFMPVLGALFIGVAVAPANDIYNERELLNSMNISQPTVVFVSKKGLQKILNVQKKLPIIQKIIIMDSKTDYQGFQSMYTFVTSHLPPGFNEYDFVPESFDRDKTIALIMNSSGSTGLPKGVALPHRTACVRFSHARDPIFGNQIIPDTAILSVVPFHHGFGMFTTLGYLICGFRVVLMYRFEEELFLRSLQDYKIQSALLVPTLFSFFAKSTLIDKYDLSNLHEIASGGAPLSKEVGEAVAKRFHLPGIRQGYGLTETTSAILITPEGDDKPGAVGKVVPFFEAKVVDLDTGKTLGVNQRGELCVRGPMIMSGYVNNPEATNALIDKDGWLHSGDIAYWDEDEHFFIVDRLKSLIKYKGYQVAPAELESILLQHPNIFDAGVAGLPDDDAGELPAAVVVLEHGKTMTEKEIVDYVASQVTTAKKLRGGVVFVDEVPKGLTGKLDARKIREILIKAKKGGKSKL
Structure (SMILES),composite z-score [1],composite Z-score [2],composite z-score [3],composite z-score [4],composite z-score [5],composite z-score [6],composite z-score [7],composite z-score [8],composite z-score [9],composite z-score [10],composite z-score [11],composite z-score [12],composite z-score [13],composite z-score [14],composite z-score [15],composite z-score [16],z-score [17],composite z-score [18],composite z-score [19],z-score [20]
C=CCNC(=O)[C@H]1[C@@H]2C(=O)O[C@@H](c3ccccc3)[C@@H](c3ccccc3)N2[C@@H](c2ccc(OCCO)cc2)[C@]12C(=O)Nc1ccc(C#CC3=CCCCC3)cc12,0.17,0.0758 (inactive),-0.0933,-0.0703,0.338,0.999,0.272,1.31,0.105,0.994,0.354,1.09,-0.544,0.957,1.26,0.553,-0.801,0.937,0.494,0.098 (inactive)
CCOC(=O)C1=CCC(c2ccccc2)N(S(=O)(=O)CC[Si](C)(C)C)C1 (stereo not given),-0.149,0.0503 (inactive),-0.392,-0.188,-0.35,-0.177,-0.0394,-0.717,0.165,-0.0238,0.149,-0.401,0.384,-0.325,-0.172,-0.617,3.06,-0.503,0.0225,1.2 (inactive)
[N-]=[N+]=NCc1ccccc1[C@@H]1OC(c2ccc(OCCCO)cc2)=N[C@]1(CCS(=O)(=O)c1ccccc1)C(=O)NCCN1CCOCC1,0.899,1.31 (inactive),0.576,0.0476,0.634,2.86,0.623,1.3,0.207,1.1,1.68,1.29,0.261,1.03,1.43,0.913,0.721,0.684,1.31,-2.52 (inactive)
C=CCNC(=O)[C@H]1[C@@H]2C(=O)O[C@@H](c3ccccc3)[C@@H](c3ccccc3)N2[C@@H](c2ccccc2OCCO)[C@]12C(=O)Nc1ccc(C#CC3=CCCCC3)cc12,0.039,1.86 (inactive),0.0942,-0.148,0.0836,1.19,1.37,1.29,0.495,1.02,0.971,1.17,0.26,0.783,1.16,1.21,-0.856,0.681,0.394,-1.19 (inactive)
COc1cc(OC)c(C(O)C2C=CC3C(=O)NC(=O)C3N2Nc2ccc(Cl)cc2Cl)cc1Br (stereo not given),1,2.76 (inactive),0.282,0.321,0.615,2.99,0.474,1.22,-1.09,0.468,1.29,1.22,0.859,0.786,0.677,0.518,-0.824,0.0498,1.07,0.719 (inactive)
COc1ccc(C(=O)Nc2ccc(CN3C(=O)[C@@]4(O[C@@H](CCn5cc([C@H](O)c6ccccc6)nn5)[C@H]([Si](C)(C)c5ccc(OC)cc5)[C@H]4C)c4ccccc43)cc2)cc1,0.0961,0.611 (inactive),-0.0377,-0.124,0.563,1.39,0.0085,0.876,-0.238,0.399,0.848,-0.024,-0.103,0.579,0.836,-0.019,1.83,0.526,0.376,-0.753 (inactive)
C=CCOC(=O)[C@H]1[C@@H]2C(=O)O[C@@H](c3ccccc3)[C@@H](c3ccccc3)N2[C@@H](c2ccc(OCCOC(=O)[C@H]3C[C@H]4C(=O)N[C@@H](CC(C)C)C(=O)N4[C@H]3c3ccc(O)cc3)cc2)[C@]12C(=O)Nc1ccc(I)cc12,-0.262,0.672 (inactive),0.17,-0.117,0.597,1.77,0.818,1.28,1.37,1.16,0.756,0.937,0.798,0.839,1.19,1.55,-1.29,1.54,0.739,-2.02 (inactive)
CC1(C)[C@@H]2CC(C(O)C3C=CC4C(=O)N(c5ccccc5)C(=O)C4N3Nc3ccccc3)=C[C@H]1C2 (stereo not given in full),0.566,-0.212 (inactive),-0.0144,0.0127,0.408,1.61,0.322,0.031,0.684,0.566,-0.21,0.598,1.13,0.153,0.955,0.329,1.01,-0.409,0.241,0.486 (inactive)
COc1ccc([Si](C)(C)[C@H]2[C@H](CC(=O)N3CCC[C@H]3CO)O[C@@]3(C(=O)N(Cc4cccc(N5C(=O)c6cccc7cccc5c67)c4)c4ccccc43)[C@@H]2C)cc1,0.416,0.488 (inactive),0.143,-0.0745,0.346,1.53,0.0595,1.04,0.956,1.1,0.874,0.614,0.209,0.94,1.17,0.7,1.57,1.52,0.571,-0.75 (inactive)
CCOC(=O)[C@H]1CC=C2CC1C(=O)N1CCC[C@@H]1[C@@H]2O[Si](C)(C)C(C)(C)C (stereo not given in full),-0.0458,0.131 (inactive),-0.213,-0.161,-0.386,0.168,-0.407,-0.0813,-0.287,-2.28,-0.0289,-0.708,-0.173,-0.162,-0.878,-0.206,-0.158,0.449,-0.502,0.367 (inactive)
